Experimental data published in ChEMBL document CHEMBL3988442, “University of Dundee, Small-Polar-MMV Screening Library” (2021).
The campaign covered roughly 38,000 compounds. About 1,200 (3.2%) showed an effect of 50% or more. The median lay at about -58%. The entries come from a sample that favours strong results as a whole.

Test system: Plasmodium falciparum
Assay: Calibr Malaria Delayed Death Assay SOP
Format: functional, organism-based
Parameters: scale not given: in the data most compounds retested in dose-response had high values
Details: concentration 4.99e-06 (unit not given; other assays of the set use mol/L)

SMILES	Percent Effect
COC(=O)NCC(=O)NCC1(c2c(F)cccc2F)CCCC1	68.39%
CC1CN(CC2CCCC2)CCN1c1ccc2nncn2n1 (stereo not drawn)	68.96%
CN1CCC(N2CCC(C(=O)N(C)C)CC2)CC1.O=C(O)C(F)(F)F.O=C(O)C(F)(F)F	-35.37%
CCN1C[C@@H]2[C@@H](OC)CCN(S(=O)(=O)c3cccnc3)[C@@H]2C1.O=C(O)C(F)(F)F.O=C(O)C(F)(F)F	-23.75%
COc1cc(C2CC(=O)Nc3c2nc2n3CCCC2)cc(OC)c1O (stereo not drawn)	-209%
CCSc1cc(C(=O)NCCC(=O)N(C)C)ccn1	-118.1%
Cc1ccc(-c2cc(C(=O)NCCCc3csc(N)n3)[nH]n2)s1	65.08%
COC(=O)COn1c(SC)nc2ccccc2c1=O	-26.25%
Cc1nc(CN2CCCCC2Cn2cccn2)nc2ccccc12 (stereo not drawn)	70.28%
Cc1noc([C@H]2COC[C@H]3CN(C(=O)Cc4cccs4)C[C@H]32)n1	-60.46%
CO[C@@H]1CCN(Cc2c(C)noc2C)[C@@H]2CN(Cc3ccco3)C[C@@H]21.O=C(O)C(F)(F)F.O=C(O)C(F)(F)F	39.75%
Cc1nc(CNC2CCCN(c3cccnn3)C2)no1 (stereo not drawn)	-95.1%
COc1cc(Cl)ccc1C(=O)N1CCCC(c2cc(C)[nH]n2)C1 (stereo not drawn)	-107.6%
COc1cccc(CN2CCCCCC2c2cccs2)c1OC (stereo not drawn)	-76.96%
Nc1nc2c(c(NCc3cnc4c(c3)CCC4)n1)CCNC2	-34.51%
CN1CCN(CC(NCc2ccc(F)cc2)c2ccccc2)CC1 (stereo not drawn)	-91.46%
Cn1ccnc1CN1CCc2ncnc(N3CCCC(C#N)C3)c2CC1 (stereo not drawn)	-81.1%
Cc1nc(O)cc(C2CCCN(Cc3c(Cl)cncc3Cl)C2)n1 (stereo not drawn)	-29.03%
CC1(NC(=O)Cc2csc(-c3cccc(Cl)c3)n2)CCS(=O)(=O)C1 (stereo not drawn)	-114.6%
N#CCCN(Cc1cccnc1)C(=O)c1ccn(-c2ccccc2)n1	-29.34%
O=C(CCc1ccccc1)NCC1CCN(Cc2ccsc2)CC1	18.12%
CCc1nn(C)c(Cl)c1CN1CCCC(c2cc(O)nc(C)n2)C1 (stereo not drawn)	11.23%
CN(C)c1cc(C(=O)NCC2(c3ccc(F)cc3)CC2)ccn1	-97.96%
Cc1nc2c(c(NC3CCN(Cc4ccccc4)CC3)n1)CCNCC2	78.1%
Cc1nn(C)cc1-c1cc(C(F)(F)F)nc(NC2CCN(C)CC2)n1	-72.67%
CC(C)(C)c1nc(CN2CCOC(Cn3cncn3)C2)cs1 (stereo not drawn)	-89.29%
O=C(NC1CCNC1)C1(N2CCCCC2)Cc2ccccc2C1 (stereo not drawn)	33.42%

SMILES	Percent Effect
C[C@]1(O)CN(Cc2ccc(C(=O)O)cc2)CC[C@@H]1Oc1cccc(F)c1	-93.08%
COc1ccc(C(O)CN2CC(n3nc(C)cc3C)C2)cc1 (stereo not drawn)	47.1%
CC(C)[C@H]1CN(S(=O)(=O)c2cccnc2)C[C@@H]1N	-121.7%
CC(C)(C)c1ncc(CNc2ccccc2SCCC(N)=O)s1	-73.84%
COc1ccc(F)c(CN2CCCC(O)(CNCc3ccon3)C2=O)c1 (stereo not drawn)	-23.9%
O=C(C1CCOCC1)N1C[C@H](OCc2cccnc2)[C@H]2COC[C@H]21	-121.2%
Cc1nc(C2CCNCC2)cc(N(C)CCc2cn[nH]c2)n1	-114.3%
O=S(=O)(Cc1ccccc1F)Cc1nnnn1C1CC1	-164.7%
Cn1c(CN2CCCCC2)cc(=O)c(O)c1CN1CCCCC1	81.24%
CO[C@@H]1CCN(Cc2ccoc2)[C@@H]2CN(Cc3ccco3)C[C@@H]21.O=C(O)C(F)(F)F.O=C(O)C(F)(F)F	46.48%
Cl.N[C@@H](Cc1ccccc1)c1nnc(S(=O)(=O)Cc2ccc(Cl)cc2)o1	-112.8%
Cc1ccccc1Oc1ncccc1CNC1CCC1	31.34%
O=C(CNCC1(O)CCCN(Cc2cccc(F)c2F)C1=O)NC1CC1 (stereo not drawn)	-101.8%
CC(C)CC(C)NCc1cccnc1N1CCN(c2ccccn2)CC1 (stereo not drawn)	55.01%
CCOC[C@@]12CCC[C@@H]1CN(C(=O)c1ccc(OC)cc1)C2	-67.65%
O=C1CN(C(=O)c2ccc(F)cc2)CC(O)CN1Cc1cccs1 (stereo not drawn)	88.73%
Cc1cccc(N2CCC3(CCN(Cc4ccccn4)CC3)CC2)n1.O=C(O)C(F)(F)F.O=C(O)C(F)(F)F	62.64%
CCN1CCN(C2CCN(Cc3nnc(C4CC4)o3)CC2)C1=O	-106.8%
O=C1CCc2cc(-c3csc(CCN4CCOC4=O)n3)c(F)cc2N1	10.62%
Cc1cc(=O)[nH]c(=O)n1-c1ccccc1Br	-82.44%
COc1ccc(CNCC2CCN(c3ccccc3OC)C2)cc1O (stereo not drawn)	21.41%
Cc1ccc(NCc2cccc3cn[nH]c23)cc1OC1CCOC1 (stereo not drawn)	18.44%
Cc1n[nH]c(C)c1-c1cc(-c2cc[nH]c2)nc(N)c1C#N	-97.75%
COc1ccccc1OCC(=O)NCC(O)(c1cccs1)C1CC1 (stereo not drawn)	-17.87%
Cc1nc(-c2ccco2)ccc1C(=O)NCCC(=O)N1CCCCC1	-60.18%
Cc1cc(C(=O)N2CC(O)CO2)c2cccc(C)c2n1 (stereo not drawn)	-103.4%
